About 10 (0.005%) of roughly 200,000 compounds were called active. Roughly 8% stayed inconclusive and do not appear here. Calls follow the shape of the dose curve; as a rule, active = well fitted inhibition curve with a large enough effect; inconclusive = small, poorly fitted or top-dose-only effect, or effect the other way, or another doubt; inactive = no such curve, though single readings can be large or run the other way. These entries were drawn from the full list.
Target: Lysosomal alpha-glucosidase (Homo sapiens) (UniProt P10253)
Assay: qHTS Assay for Inhibitors of Human alpha-Glucosidase as a Potential Chaperone Treatment of Pompe Disease;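 also: plate controls were uninhibited enzyme wells for no effect and no-enzyme background for full effect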
Conditions: purified human GAA, 4-MU-alpha-glucoside fluorescence; series mostly up to 76.9 µM; activity change, negative = inhibition: at the top concentration
Source text: NIH Chemical Genomics Center [NCGC] NIH Molecular Libraries Probe Production centers Network [MLPCN] MLPCN Grant: 1R03MH084841-01 Assay Submitter (PI): Wei Zheng NCGC Assay Overview: Alpha-glucosidase is responsible for hydrolysis of terminal, non-reducing 1,4-linked alpha-D-glucose residues with release of alpha-D-glucose. It is a lysosomal hydrolase that is required for the degradation of a small percentage (1-3%) of cellular glycogen in human. Deficiency of this enzyme results in glycogen-storage disease type II (GSDII), also referred to as Pompe disease, an autosomal recessive disorder. Structurally normal glycogen is accumulated in lysosomes and cytoplasm in affected patients, primarily in muscle tissues. Excessive glycogen storage within lysosomes may interrupt normal functioning of other organelles and leads to cellular injury. In turn, this leads to enlargement and dysfunction of the entire organ involved (eg, cardiomyopathy and muscle weakness). It has reported that the improper folding and trafficking of alpha-glucosidase resulting from the genetic mutations may account for a significant number of Pompe patients. […] We optimized this alpha-glucosidase assay in 1536-well plate format for identifying the novel small molecule inhibitors with the structures other than the sugar analogs in order to develop the new pharmacological chaperones.
NCGC Assay Protocol Summary: This is a fluorogenic enzyme assay with 4-methylumbelliferyl-alpha-D-[…] as the substrate and human alpha-glucosidase as the enzyme preparation. Upon the hydrolysis of this fluorogenic substrate, the resulting product, 1. 4-methyllumbelliferone, can be excited at 365 nm and emits at 440 nm which can be detected by a standard fluorescence plate reader. Data were normalized to the controls for basal activity (without enzyme) and 100% activity (with enzyme). In the AC50 values were determined from concentration-response data modeled with the standard Hill equation. Assay buffer: 50 mM citric acid (titrated with potassium phosphate to pH 5.0), 0.005% Tween-20, pH 5.0. (pH 5.0 is an optimal condition for this enzyme assay) 1536-well assay protocol for the human alpha-glucosidase: (1) Add 2 ul/well of enzyme (4 nM final) (2) Add 23 nL compounds in DMSO solution. The final titration was 0.7 nM to 77 uM. (3) Add 1 ul of substrate (400 uM final) (4) Incubate at room temperature for 20 min. (5) Add 2 ul stop solution (1M NaOH and 1M Glycine mixture, pH 10) (6) Detect the assay plate in a ViewLux plate reader (PerkinElmer) with Ex=365 nm and Em=440nm. Keywords: Alpha-glucosidase, Pompe Disease, pharmacological chaperone, chaperone therapy, high throughput screening, alpha-glucosidase inhibitor, MLSMR, MLSCN, NIH Roadmap, qHTS and NCGC

Activity change, negative = inhibition, inactive:
CN1CCc2nc(SC(C(=O)O)c3ccccc3)c(C#N)c(-c3cccs3)c2C1 (stereo not given) -7.98%
COc1ccccc1NC(=S)N1CCN(C(c2ccccc2)c2ccccc2)CC1 -6.81%
S=C(NNC(=S)NC1CC2CCC1C2)NC1CC2C=CC1C2 (stereo not given) -2.79%
COc1ccccc1NC(=S)N1CCC(NC(=O)C23CC4CC(CC(C4)C2)C3)CC1 7.9%
COc1ccc2[nH]c(C(=O)Nc3ccccc3Cl)cc2c1 -17.6%
COc1ccc(Br)c2c1C(=O)CC2 1.34%
c1ccc(-n2nnnc2-c2cccnc2)cc1 2.38%
CCCSc1ncccc1C(=O)O 3.35%
Cn1c(SCC(=O)c2ccc(F)cc2)nnc1-c1ccccn1 4.07%
COc1ccc(Cl)cc1NC(=O)C(C)N1CCc2ccccc21 (stereo not given) 4.93%
CSc1ccc(CNCCN2CCOCC2)cc1 7.49%
Cc1ccccc1NC(=O)Nc1ccccc1N1CCCCC1 -14%
Clc1ccc(CSc2nnc3c(n2)[nH]c2ccccc23)cc1 7.73%
O=C(COc1ccc(S(=O)(=O)N2CCCCC2)cc1)NCc1ccccn1 -7.73%
O=C(NNS(=O)(=O)c1ccccc1C(F)(F)F)c1cc2ncc(C(F)(F)F)cc2s1 -2.23%
CCOC(=O)C1CCN(C(=O)C2(NC(=O)Nc3cccc(F)c3)CCCCC2)CC1 5.94%
Cc1ccccc1-c1nc(C#N)c(NCc2ccco2)o1 -5.5%
Cc1cccc(C(=O)N2CCC(c3nc4ccccc4s3)CC2)c1 -3.53%
COc1ccc(CN2CCN(Cc3cn(C)nc3-c3ccccc3)CC2CCO)c(C)c1C (stereo not given) 4.33%
Cc1noc(C)c1/C=N/Nc1ccc2ccccc2n1 8.17%
COc1cc(CNCCN(C)C)ccc1OCc1c(F)cccc1Cl 7.64%
Cc1ccc(C(=O)NC(=S)Nc2ccc(N3CCOCC3)cc2)cc1 -7.85%
O=C(CN1CCN(C/C=C/c2ccccc2)CC1)Nc1ccc(F)cc1F 2.05%
COC(=O)c1cn(C(=O)c2ccc(Cl)cc2)c2ccccc12 1.26%
O=C1/C(=C/c2cccs2)CCC1C1CCCC1 (stereo not given) -10.7%
O=C(CCl)N(Cc1cccc([N+](=O)[O-])c1)c1cccc(Cl)c1 0.594%
Cc1cc(OC(=O)c2ccccc2)c([N+](=O)[O-])c(=O)[nH]1 -5.1%
CC(O)CNCCOc1cccc(Oc2ccccc2)c1 (stereo not given) 13.8%
O=C(CSc1ncn[nH]1)Nc1nc(-c2cccc([N+](=O)[O-])c2)cs1 -24.7%
Nc1ccc(C(=O)OCC(=O)NC2CCS(=O)(=O)C2)cc1[N+](=O)[O-] (stereo not given) -4.02%
COc1cccc(OCCCN2CCCCCC2)c1 2.44%
Cc1ccc(Cl)cc1NC(=O)COC(=O)CC(C)(C)C -12.7%
CCC1(C)Cc2c(sc3nc(SC)[nH]c(=O)c23)CO1 (stereo not given) 0.866% [at 15.4 µM]
CC1CCN(S(=O)(=O)c2ccc3ncn(CC(=O)N(C)C4CCCCC4)c(=O)c3c2)CC1 1.35%
Cc1nn(-c2ccccc2)c(=O)c2noc(C)c12 -3.66% [at 15.4 µM]
Cc1ccc(NNC(=O)c2c(F)cccc2Cl)cc1Cl 1.45% [at 15.4 µM]
Cc1c(C(=O)N(Cc2ccccc2)Cc2cccnc2)cnn1-c1ccc(F)cc1 -2.19%
CCOC(=O)C(=CNNc1ccsc1C(=O)OC)C(=O)OCC 3.25%
Cc1ccc(-c2csc(-c3cc(C)on3)n2)cc1 2.67%
CC(=O)Nc1ccc(S(=O)(=O)Nc2nccc(/C=C/c3ccccc3F)n2)cc1 4.07%
CCN1CCN(C(C(=O)NC2CCCC2)c2cc3c(cc2[N+](=O)[O-])OCO3)CC1 (stereo not given) 7%
Cc1ccc(C2CCN(C(=S)Nc3cccc(Cl)c3)C2)cc1 (stereo not given) -0.289%
COc1cccc(-c2ccc(SCC(=O)N3CCN(c4ccccc4)CC3)nn2)c1 -0.133%
COc1ccccc1-c1c(C#N)c(N)nc2c1CCC2 6.93% [at 15.4 µM]
Cc1noc(C)c1-c1nc(CSc2ccc(Cl)cc2)no1 -4.19%
C/C(=N/NC(=O)c1ccn(C)n1)c1ccncc1 -7.14%
O=C(COC(=O)c1ccccn1)Nc1cccc2ccccc12 -3.22%
CC(C)CCN1CCN(Cc2ccc(C(F)(F)F)cc2)CC1CCO (stereo not given) -11.2%
O=C(NC(Cc1c[nH]c2ccccc12)C(=O)O)/C(=C/c1ccco1)NC(=O)c1ccccc1 (stereo not given) 2.81%
COc1ccccc1-n1c(=S)[nH]c2c(sc(=S)n2-c2ccc(C)cc2C)c1=O -8.28%
COc1ccc(C)cc1NC(=O)NCc1ccccn1 10.1%
Cn1c(CC2Sc3ccccc3NC2=O)nnc1SCC(=O)c1ccc(Cl)cc1 (stereo not given) -4.88%
N#Cc1ccc(Oc2ccc(C(F)(F)F)cc2NC(=O)c2ccc(F)cc2)cc1 -0.785%
O=C(CSc1ccc([N+](=O)[O-])cn1)Nc1ccc(N2CCOCC2)c(Cl)c1 -3.22%
C/C(=N/O)c1ccc(N2C(=O)C3C4C=CC(C3C2=O)C2C3C(=O)N(c5ccc(/C(C)=N/O)cc5)C(=O)C3C42)cc1 (stereo not given) 10.2%
CC(=O)c1ccc(N=C2SCCCN2C(=O)C2CCCCC2)cc1 -10.5%
O=C(NNC(=S)NC(=O)c1cn(-c2ccccc2)nc1-c1ccccc1)c1ccncc1 -1.89%
COc1ccc(C)cc1NC(=S)Nc1ccccc1SC 4.13%
Cc1ccc(S(=O)(=O)NC(=O)N2CCCN(Cc3ccc(F)cc3)CC2)cc1 1.35%
Cc1ccc(/C=N/NC(=O)CN2CCN(Cc3ccccc3)CC2)s1 -2.78% [at 15.4 µM]
CCS(=O)(=O)c1ccc(O)c(NC(=O)COc2ccc(Cl)cc2)c1 -0.357%
CCc1nc2ccccc2c(C(=O)NCc2ccc(OC)cc2)c1C -0.62%
CCc1ccc(CN(C)C(=O)CCc2nnc(-c3ccc(-c4ccccc4)cc3)o2)nc1 -8.54%
CN(C)c1ccc(C=NCCc2ccc(S(N)(=O)=O)cc2)cc1 4.96%
COc1ccc(CN2CCC(c3nc4ccc(Cl)cc4[nH]3)CC2)cc1 5.4%
Cc1ccccc1CSc1nnc(-c2ccccc2)c(=O)[nH]1 0.989%
CCC(=O)OCCNc1nc(-c2ccccc2)nc2ccccc12 -7.1%
NNC(=O)c1cnn(-c2ccccc2)c1C(F)(F)F 3.92%
Cc1ccc(CN(Cc2cccnc2)C(=S)Nc2cccc(Cl)c2C)cc1 6.23%
CCOc1cc2c(Cl)ncnc2c(OCC)c1OCC -5.72%
